In all, about 6,200 compounds went through this assay and about 2,900 (47%) were called active. Cut-off read from the data, not from the text of the source: active = inhibition above about 50%; inactive = the rest. The set was probably picked from earlier hits. Some of the results follow.

Usually inhibition stands for the relative decrease from the control value, in per cent.

The nature of the assay: Mycobacterium tuberculosis growth inhibition, primary screen (AID 1259343). The settings on record: inhibition: at 10 µM, hits give high values; outcome: 10 uM.
With `COc1cccc(Oc2ncc(C(N)=O)cc2Cl)c1`, the inhibition is 68.9% (active).
For `Cc1ccc(C(=O)Nc2cc(C)nn2-c2nc(C)cc(=O)[nH]2)cc1` the value was 101% (active).
Next, `O=c1c2c(nc3c(-c4cccc5ccccc45)c[nH]n13)CCC2`: 88.6% (active); `C=CCn1c(COc2ccc3ccccc3c2)nc2ccccc21`: 26.8% (inactive); `OC[C@@H](O)CN(CCC(F)(F)F)c1nc(-c2ccccn2)nc2c1CCC2`: -1.45% (inactive).
Next, `O=c1c(NCc2ccc(F)cc2)nccn1Cc1ccc(Cl)cc1`: 96.5% (active); `CCCN(C)C(=O)c1ccc2c(c1)C(=O)N(c1ccc(OCC)cc1)C2=O`: 21.7% (inactive).
Regarding `Oc1ccc(C=Nn2c(-c3ccco3)csc2=Nc2ccc(F)cc2F)c(O)c1`, the inhibition is 6.26% (inactive).
For `COc1ccc(C=CC(=O)c2ccc3ccccc3c2)cc1`, the inhibition was 60.1% (active).
For `CC(NC(=O)C1Cc2cc(Cl)ccc2O1)c1ccc(F)c(F)c1` (centres undefined) the value was 59.3% (active); for `CCCCc1ccc(C(=O)O)nc1`, 40.9% (inactive).
For `COc1ccc(C2CC(=O)C3=C(C2)NC(C)=C(C#N)C3c2ccc(Cl)c(Cl)c2)cc1` (centres undefined) the value was -9.69% (inactive); for `CCOc1ccc(NC(=O)c2nc(C)n(-c3ccc(Cl)cc3)n2)cc1`, 94.3% (active).
Consider `CN1CCc2c(sc(NC(=O)c3ccco3)c2-c2nc3ccccc3s2)C1`, for which the inhibition result was “inactive”.
Next, `COc1ccc(-c2noc(CSc3nnc(-c4ccc5c(c4)OCO5)o3)n2)cc1OC`: 78.9% (active); `OC(c1cc(F)cc(Cl)c1)c1ncc(-c2ccc3ccccc3c2)[nH]1` (centres undefined): 73.4% (active); `Cc1ccc(CC(=O)C(C#N)c2nc3sc(C)c(C)c3c(=O)[nH]2)cc1` (centres undefined): 37.3% (inactive).
For `Cc1cc(C)n(CC(O)COc2ccc(C(C)(C)C)cc2)n1` (centres undefined) the value was 44.2% (inactive); for `O=C(Nc1ccc(Oc2ccccc2F)cc1)C1CCN(C(=O)C2CC23CCC3)CC1` (centres undefined), 91.3% (active).
For the compound `Cc1ccc(-c2ccc(C3=CC(C)(C)OC3=O)cc2)cc1`, the inhibition was 43.7% (inactive).
Next, `O=C(C1CCCC1)N1CCN(c2nc(-c3ccccc3Cl)nc3cc(Cl)ccc23)CC1`: 24.6% (inactive); `CCN1CCc2c(sc(NC(=O)c3ccccc3)c2-c2nc3ccccc3s2)C1`: 100% (active).
For the compound `O=C(C=Cc1ccc(Br)o1)NC1CCCCCC1`, the inhibition is 89.5% (active).
For `O=C1c2ccccc2C(=O)N1CCCCNc1ccc(F)cc1F` the value was 49.6% (inactive).
For `O=S(=O)(Nc1ccc(F)c(Cl)c1)c1ccc(Cl)s1` the value was 52.7% (active).
For `Fc1ccc(C2=NN3C(C2)c2ccccc2OC3c2ccncc2)cc1` (centres undefined) the value was 14% (inactive); for `CCc1c(C)nc(-n2nc(C)cc2NC(=O)c2ccccc2C)[nH]c1=O`, 12.6% (inactive); for `O=C(O)c1csc(-c2cnn(-c3ccccc3)n2)n1`, 33.6% (inactive).
`N#CC(=Cc1ccc([N+](=O)[O-])o1)C(=O)NCc1ccco1`: the inhibition is 49.5% (inactive).
For `Cc1oc(-c2ccc(Cl)cc2)nc1CN(C)Cc1ccc2nonc2c1` the value was 31.7% (inactive); for `CCOc1ccc(N=Nc2c(C)n[nH]c2C)cc1`, -45% (inactive).
Next, `CN(C)S(=O)(=O)Oc1ccc(C(=O)c2ccccc2)cc1`: 51.1% (active); `O=C(c1ccccc1)n1sc(=O)c2ccccc21`: 61.1% (active).
Next, `c1ccc2c(c1)C(=NC1CCCCC1)NC2=NC1CCCCC1`: 62.3% (active).
For the compound `CN=c1scc(-c2ccc(OC(F)F)cc2)n1N=Cc1cccc(O)c1O`, the inhibition is 98.9% (active).
For `OCC1(Cc2ccccc2)CCN(Cc2cc3ccccc3s2)CC1` the value was 30.1% (inactive); for `N#Cc1cccc(CSc2n[nH]c(=O)n2C2CC2)c1`, 3.74% (inactive).
For `CC1(C)CC2CC(C)(CN2C(=S)NC(=O)c2cccs2)C1` (centres undefined) the value was 96.2% (active); for `Oc1c(C(c2ccc(Cl)cc2)N2CCCC2)ccc2cccnc12` (centres undefined), 92% (active).
Consider `S=C(NCC1CCCO1)N1CCc2ccccc2C1` (centres undefined), for which the inhibition is 19.9% (inactive).
As for `Ic1ccc(Nc2nc3nonc3nc2NCc2ccco2)cc1`, the inhibition was 101% (active).
For `CC1CCC(NC(=O)c2sccc2-n2cccc2)CC1` (centres undefined) the value was 87.7% (active).
For `O=C1NC(C2=Cc3cc(Cl)ccc3OC2)Nc2ccccc21` (centres undefined) the value was 0.99% (inactive).
Next, `CCNC(=S)NN=Cc1ccco1`: 1.13% (inactive); `Cc1nn2c(NCCCN(C)C)cc(-c3ccccc3)nc2c1-c1ccccc1`: -0.28% (inactive).
`Cc1cc(OCCCn2cnc3ccccc32)ccc1[N+](=O)[O-]`: the inhibition is 61.1% (active).
For `CC1Oc2ccccc2OC1C(=O)NCCOc1ccc2ccccc2c1` (centres undefined) the value was 29.2% (inactive); for `CCOC(=O)Cc1csc(NC(=S)NC(=O)c2cccs2)n1`, 88% (active); for `O=C(CN1CCN(S(=O)(=O)N2CCCCCC2)CC1)Nc1ccc2ccccc2c1`, 3.56% (inactive).
Next, `Cc1cccc(NC(=O)/C=C/C2=C(Cl)c3ccccc3S2(=O)=O)c1C`: 102% (active); `CC1(C)CC[C@@]2(C(=O)O)C(C1)C1=CCC3[C@@]4(C)CC[C@H](O)C(C)(C)C4CC[C@@]3(C)[C@]1(C)C[C@@H]2O` (some centres undefined): 69.3% (active); `Cc1cccc2nc(COc3ccc4ccccc4c3Br)cn12`: 41.5% (inactive).
For `CN(C1CCCCC1)S(=O)(=O)c1ccc(Br)cc1Cl` the value was -4.67% (inactive); for `C=CCOc1ccc(C=C2N=C(c3ccccc3I)OC2=O)cc1OC`, -4.12% (inactive); for `O=C(NC(=S)NCc1ccccc1)C1CCCCC1`, -4.74% (inactive).
For `S=C(Nc1ccc(-n2cnnn2)cc1)NC1CC2CCC1C2` (centres undefined), the inhibition is 103% (active).
Next, `C1=CC(c2ccc(C=NNc3nc4ccccc4s3)s2)CC1` (centres undefined): 99.1% (active); `O=[N+]([O-])c1ccc(C=NC2=NN(c3cccc(C(F)(F)F)c3)CC2)o1`: 87.8% (active); `O=C(Nc1ccc2c(c1)Cc1ccccc1-2)c1ccco1`: 90% (active).
As for `COc1ccc(C(=O)c2ccccc2)c(O)c1O`, the inhibition is 68.3% (active).
With `c1ccc(Cn2nnc3c(SCc4cccnc4)ncnc32)cc1`, the inhibition was -31.8% (inactive).
For `Cc1cc(C)cc(C(=O)Nc2cc(C)nn2-c2nc(C)cc(=O)[nH]2)c1` the value was 100% (active); for `Cc1cccc(C(=O)Nc2cc(-c3cccs3)nn2-c2nc(C)cc(=O)[nH]2)c1`, 0.07% (inactive).
For `Cc1nc(C)c(-c2ccc(SCc3c(F)cccc3Cl)nn2)s1` the value was 69.8% (active); for `C=CCSc1nn2c(=O)c3ccccc3nc2s1`, 97.6% (active).
Next, `Cc1ccccc1-n1cc(CN(C)Cc2nc(-c3ccccc3)no2)cn1`: 86% (active).
With `CCOC(=O)C1(Cc2cccc(Cl)c2)CCCN(C(=O)CCC(F)(F)F)C1` (centres undefined), the inhibition was -43.9% (inactive).
Next, `CCn1cc(CN2CCC(C(=O)Nc3ccc(Oc4ccccc4F)cc3)CC2)cn1`: “inactive”; `Fc1ccccc1CCNc1ncnc2ccc(Cl)cc12`: 60.7% (active).

For the origin of these results see PubChem BioAssay AID1259343 (VanderVen Lab, College of Veterinary Medicine, Cornell …, 2017).
